Records with an inconclusive call do not appear. Activity calls are given as the source filed them. The call rests on the fitted dose curve; in most records, active means well fitted inhibition curve with a large enough effect; inconclusive means small, poorly fitted or top-dose-only effect; inactive means flat fitted curve, though single readings scatter.
What was measured:
Test in all cases: qHTS profiling for inhibitors of Plasmodium falciparum proliferation (AID 504749); further: nearly all actives have a fitted effect of over 60% in size
Details in all cases: P. falciparum in erythrocytes, SYBR Green DNA, 72 h; series mostly up to 28.7 µM
CP266 = tested on: CP266
Summary of the method: (§1)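 Readout was DNA-dye fluorescence from lysed cultures, ex 485/em 535 nm. Parasitized red cells had grown 72 h with compound; data scaled between 0.29 uM artemisinin and DMSO wells and corrected using vehicle-only plates.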

CP268 = tested on: CP268
Summary of the method: as §1

CP269 = tested on: CP269
Summary of the method: as §1

CP286 = tested on: CP286
Summary of the method: as §1

CP291 = tested on: CP291
Summary of the method: as §1

CP297 = tested on: CP297
Summary of the method: as §1

CP305 = tested on: CP305
Summary of the method: as §1

CP315 = tested on: CP315
Summary of the method: as §1

CP325 = tested on: CP325
Summary of the method: as §1

CP329 = tested on: CP329
Summary of the method: as §1

CP335 = tested on: CP335
Summary of the method: as §1

DFO2036 = tested on: DFO2036
Summary of the method: as §1

DIV14 = tested on: DIV14
Summary of the method: as §1

DIV17 = tested on: DIV17
Summary of the method: as §1

DIV30 = tested on: DIV30
Summary of the method: as §1

Dd2 = tested on: Dd2
Summary of the method: as §1

ECU = tested on: ECU
Summary of the method: as §1

FAB9 = tested on: FAB9
Summary of the method: as §1

GB4 = tested on: GB4
Summary of the method: as §1

HB3 = tested on: HB3
Summary of the method: as §1

ICS = tested on: ICS
Summary of the method: as §1

JCK = tested on: JCK
Summary of the method: as §1

N140 = tested on: N140
Summary of the method: as §1

P93_24 = tested on: P93_24
Summary of the method: as §1

P94_40 = tested on: P94_40
Summary of the method: as §1

PAD = tested on: PAD
Summary of the method: as §1

PC15 = tested on: PC15
Summary of the method: as §1

PC26 = tested on: PC26
Summary of the method: as §1

PC49 = tested on: PC49
Summary of the method: as §1

SC27B = tested on: SC27B
Summary of the method: as §1

TAB109 = tested on: TAB109
Summary of the method: as §1

TAB113 = tested on: TAB113
Summary of the method: as §1

TAB165 = tested on: TAB165
Summary of the method: as §1

W2 = tested on: W2
Summary of the method: as §1

Measured: Potency
Potency means the concentration at half of the fitted maximal effect.

CO[C@H]1OC2O[C@@]3(C)CC[C@H]4[C@H](C)CC[C@@H]([C@H]1C)[C@@]24OO3 (some centres undefined)
active: CP266 67.5 nM | CP268 21.3 nM | CP269 21.3 nM | CP286 17.8 nM | CP291 26.9 nM | CP297 23.9 nM | CP305 15.1 nM | CP315 95.3 nM | CP325 15.1 nM | CP329 60.1 nM | CP335 23.9 nM | DFO2036 15.8 nM | DIV14 10.7 nM | DIV17 12 nM | DIV30 15.1 nM | Dd2 7.1 nM | ECU 15.8 nM | FAB9 22.4 nM | GB4 13.5 nM | HB3 7.9 nM | ICS 4.5 nM | JCK 12600 nM | N140 12.6 nM | P93_24 10 nM | P94_40 11.2 nM | PAD 20 nM | PC15 11.2 nM | PC26 15.1 nM | PC49 25.1 nM | SC27B 14.1 nM | TAB109 12.6 nM | TAB113 11.2 nM | TAB165 22.4 nM | W2 6 nM
